# This is a sample that favours compounds with a hit; in the whole collection about 1.6% have one here.
# S1P3 antag = S1P3 receptor antagonists, primary screen, cell-based | Sphingosine 1-phosphate receptor 3 (Homo sapiens), Q99500 | inhibition, % at 4.98 µM | CHO S1P3 NFAT-BLA reporter, FRET fluorescence, antagonist mode | hit rate 0.27% among 170,000;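 active means inhibition above the plate cutoff, the mean inhibition of test wells on that plate plus 3 SD, cut at about 28% in these data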;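 further: cells challenged with S1P at its EC80 of 0.8 µM; blue over green emission ratio from cleaved BLA substrate after 4 h stimulation; 0% = S1P-stimulated wells and 100% = unstimulated DMSO-only wells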
# p97 inhibitor = inhibitors of human p97 ATPase, primary screen, biochemical; Transitional endoplasmic reticulum ATPase (Homo sapiens), P55072; recombinant p97 ATPase, Kinase-Glo ATP luminescence, 3 h; inhibition, % at 8 µM; hit rate 0.42% among 220,000; in the data active means inhibition above about 15%;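 further: 0% = DMSO vehicle and 100% = wells lacking enzyme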
# S1P4 ag = S1P4 receptor agonists, primary screen, cell-based; Sphingosine 1-phosphate receptor 4 (Homo sapiens), O95977; S1P4-expressing cell line, agonist reporter assay; activation, % at 4.98 µM; AID 1509, 2009; hit rate 0.35% among 220,000; in the data active means activation above about 11%;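 further: 0% = DMSO vehicle and 100% = reference agonist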
# Target sequence (O95977 whole entry, looked up): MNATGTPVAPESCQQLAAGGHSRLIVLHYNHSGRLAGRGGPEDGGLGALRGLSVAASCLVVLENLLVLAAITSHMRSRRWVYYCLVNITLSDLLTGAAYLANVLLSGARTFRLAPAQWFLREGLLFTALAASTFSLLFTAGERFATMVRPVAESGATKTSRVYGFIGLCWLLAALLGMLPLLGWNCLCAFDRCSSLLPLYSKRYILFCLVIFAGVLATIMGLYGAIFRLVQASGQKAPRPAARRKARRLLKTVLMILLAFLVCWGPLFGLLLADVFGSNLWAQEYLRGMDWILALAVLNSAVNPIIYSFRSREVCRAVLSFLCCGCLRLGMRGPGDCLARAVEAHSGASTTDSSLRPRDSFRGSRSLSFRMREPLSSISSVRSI
# Redox H2O2 prof = compounds producing H2O2 with reducing agent – biochemical, NIH compound library profiling, artefact control for MLSCN library redox annotation, primary screen; hit rate 0.03% among 200,000; DTT-dependent redox cycling H2O2, phenol red/HRP absorbance; 100% = 100 µM peroxide control, 0% = buffer; activation, % at 10 µM;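 active means activation of at least 50% relative to the plate's high and low controls in the primary single-dose screen; inactive means activation below 50%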;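 further: compound incubated with DTT at 0.8 mM final as the reducing agent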
# S1P4 antagonist = S1P4 receptor antagonists, primary screen, cell-based; Sphingosine 1-phosphate receptor 4 (Homo sapiens), O95977; S1P4-expressing cells, antagonist mode, reporter read-out; inhibition, % at 4.98 µM; hit rate 0.26% among 220,000; in the data active means inhibition above about 29%;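 further: 0% = wells stimulated with agonist and 100% = vehicle wells without agonist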
# Arbovirus inh = antivirals against arbovirus infection, primary screen, cell-based, full library, 10K replicate subset. inhibition, % at 10 µM. arbovirus infection cell-based antiviral screen. hit rate 0.37% among 200,000; in the data active means inhibition above about 30%
# S1P4 agonist cf = S1P4 receptor agonists, retest, confirmation, cell-based, high throughput | AID 1523, 2009 | S1P4 agonist cell-based reporter assay | activation, % at 4.98 µM | shares compounds with S1P4 ag | hit rate 7% among 740; in the data active means activation above about 12%;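 further: 0% = vehicle and 100% = full reference agonist response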
# S1P1 agonist = S1P1 receptor agonists, human, counter-screen for S1P4 agonist project, cell-based. shares compounds with S1P4 ag. S1P1 agonist cell-based assay, activation. activation, % at 4.98 µM. hit rate 4% among 740; in the data active means activation above about 21%;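 further: 0% = vehicle wells and 100% = reference agonist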
# * hit, by the source's call; . = no result shown.
SMILES,S1P3 antag,p97 inhibitor,S1P4 ag,Redox H2O2 prof,S1P4 antagonist,Arbovirus inh,S1P4 agonist cf,S1P1 agonist
Cc1ccn2cc(-c3cccc(NS(C)(=O)=O)c3)nc2c1,-8,6,3,0,4,-2,.,.
Cc1ccc2c(c1)C1C=CCC1C(C(=O)O)N2 (stereo unspecified),-37,9,0,2,4,5,.,.
CCC(=O)N/C(N)=N/c1nc(C)c2cc(C)c(C)cc2n1,1,4,12*,.,-8,.,-1,-6
Cc1cc(C(=O)CN2C(=O)NC(C)(CC(C)C)C2=O)c(C)n1-c1ccc2c(c1)OCO2 (stereo unspecified),3,1,13*,0,-9,-12,-2,-1
O=C(CN1CCN(c2ccccc2O)CC1)Nc1ccc2c(c1)CCC2,-6,5,13*,1,-3,-1,-1,0
O=S(=O)(c1ccc(-c2cn3ccccc3n2)cc1)N1CCOCC1,.,0,68*,0,-6,-4,-2,3
O=C(Cc1ncc(C(F)(F)F)cc1Cl)NCCc1ccccn1,1,4,13*,-1,6,-4,-1,5
Cc1nc(Cl)c2c(n1)NC1=C(O2)C(=O)CCC1,-6,-4,14*,0,-3,10,-2,4
O=C(NCc1ccccc1)N[C@@H](Cc1c[nH]c2ccccc12)C(=O)O,-11,-1,14*,0,7,2,-1,0
O=C(Cc1ccccc1)NC1(Cc2ccc(O)cc2)CCCCC1,3,0,-1,0,-8,-6,.,.
C=CCOc1cccc(C2C(C(=O)c3ccc(C)o3)=C(O)C(=O)N2c2nccs2)c1 (stereo unspecified),.,7,-1,2,-13,-7,.,.
COc1ccc(CN2CCC(C(=O)NCCc3ccc(OC)c(OC)c3)CC2)c(OC)c1,.,1,-4,0,-12,0,.,.
Oc1cccc(/C=N/Nc2cc(N3CCOCC3)nc(N3CCOCC3)n2)c1,10,2,13*,0,2,-2,-2,-8
Cc1ccc(Cn2nc(C)c(NC(=O)c3cc(-c4ccc5c(c4)OCO5)on3)c2C)cc1,27,2,19*,0,4,-14,-2,0
CCOC(=O)C(C(=O)Nc1ccc(C)cc1)C1CCCCC1 (stereo unspecified),.,-3,0,0,5,-7,.,.
Cc1ccc(S(=O)(=O)NCC2CCC(C(=O)NCc3cccnc3)CC2)cc1 (stereo unspecified),-5,5,2,0,-6,-13,.,.
CN(CC(=O)Nc1ccccc1C(F)(F)F)C(=O)COc1cccnc1[N+](=O)[O-],-3,4,1,0,1,13,.,.
O=C(CSc1nnc(NC(=O)Cc2ccccc2)s1)NCc1ccco1,-11,2,17*,0,3,0,-3,-3
O=C(COC(=O)c1cccc2c1C(=O)c1ccccc1C2=O)NC1CCCCC1,-9,-8,0,0,-15,-18,.,.
CC1=Nc2ccccc2/C1=C/c1nc(-c2ccc(C)s2)oc1O,10,1,-1,-1,-21,-1,.,.
Cc1ccc(-c2cc(=O)c3ccccc3[nH]2)cc1,-9,-2,1,-1,11,-12,.,.
COc1ccc(S(=O)(=O)N2c3ccccc3OCC2C)cc1 (stereo unspecified),15,2,15*,-1,10,-12,-2,-17
CC(=O)N(CCCN(C)C)Cc1ccccn1,-21,1,20*,.,4,.,-2,-7
Cc1sc(NC(=O)C2C3C=CC(C3)C2C(=O)O)c(C(N)=O)c1-c1ccc(C(C)C)cc1 (stereo unspecified),-1,-2,1,0,-4,3,.,.

# Source: PubChem BioAssay (several laboratories)
